According to PubChem BioAssay (Tox21):
Activity calls are given as the source filed them. Unless noted, calls follow the shape of the dose curve; as a rule, active = well fitted curve in the direction sought with a large enough effect in the repeat runs; inconclusive = weak or mixed curves; inactive = no such curve, though single readings can be large; an effect the other way counts as inactive or inconclusive.

What was measured:
[1] = qHTS assay to test for compound auto fluorescence at 535 nm (green) in HEK293 cells (AID 720680)
[2] = qHTS assay to test for compound auto fluorescence at 460 nm (blue) in HEK293 cell free culture (AID 720681)
Summary of the method: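 Compounds were added to cell-free DMEM with 10% FBS and fluorescence read directly. The blue channel used 405 nm excitation and 460 nm emission, with triamterene as the reference fluorophore.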

[3] = qHTS assay to test for compound auto fluorescence at 535 nm (green) in HEK293 cell free culture (AID 720682)
Summary of the method: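 Read-out: 485/535 nm fluorescence intensity, calibrated against fluorescein. Medium only (DMEM + 10% FBS, no cells); test compound or DMSO vehicle added by pintool before plate reading.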

[4] = qHTS assay to test for compound auto fluorescence at 590 nm (red) in HEK293 cell free culture (AID 720683)
Summary of the method: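 Cell-free wells of DMEM with 10% FBS received compound, and intrinsic fluorescence was read at excitation/emission 540/590 nm. Values expressed as equivalence to Rose Bengal sodium.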

[5] = qHTS assay to test for compound auto fluorescence at 590 nm (red) in HepG2 cell free culture (AID 720684)
Summary of the method: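 Rose Bengal sodium served as the reference for red signal. Test compounds were dispensed into serum-containing MEM (10% FBS) without cells, and plates were read at 540/590 nm.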

[6] = qHTS assay to test for compound auto fluorescence at 460 nm (blue) in HepG2 cell free culture (AID 720685)
Summary of the method: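 Cell-free plates of MEM plus 10% FBS received 23 nL compound or DMSO vehicle; blue-channel (405/460 nm) intensity scored against triamterene as reference fluorophore.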

[7] = qHTS assay to test for compound auto fluorescence at 535 nm (green) in HepG2 cell free culture (AID 720686)
[8] = qHTS assay to test for compound auto fluorescence at 460 nm (blue) in HepG2 cells (AID 720687)
Summary of the method: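 HepG2 cells in MEM with 10% FBS, attached overnight at 37 C, were exposed to compound or DMSO for 1 hr at 37 C, 5% CO2. Blue fluorescence was read at 405/460 nm, with triamterene as reference fluorophore.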

[9] = target: Glucocorticoid receptor (Homo sapiens) (UniProt P04150); assay: qHTS assay to identify small molecule agonists of the glucocorticoid receptor (GR) signaling pathway (AID 720691; active = well fitted activation curve with a large enough effect in the signal ratio in the repeat runs, not every such curve was filed as active; inconclusive = weak or mixed curves, or effect the other way; inactive = no such curve, though single readings can be large or run the other way; the % refers to the signal ratio; also: potency is read from the fitted curve at half-maximal effect)
Chain of Glucocorticoid receptor (Homo sapiens) (P04150 whole entry, looked up): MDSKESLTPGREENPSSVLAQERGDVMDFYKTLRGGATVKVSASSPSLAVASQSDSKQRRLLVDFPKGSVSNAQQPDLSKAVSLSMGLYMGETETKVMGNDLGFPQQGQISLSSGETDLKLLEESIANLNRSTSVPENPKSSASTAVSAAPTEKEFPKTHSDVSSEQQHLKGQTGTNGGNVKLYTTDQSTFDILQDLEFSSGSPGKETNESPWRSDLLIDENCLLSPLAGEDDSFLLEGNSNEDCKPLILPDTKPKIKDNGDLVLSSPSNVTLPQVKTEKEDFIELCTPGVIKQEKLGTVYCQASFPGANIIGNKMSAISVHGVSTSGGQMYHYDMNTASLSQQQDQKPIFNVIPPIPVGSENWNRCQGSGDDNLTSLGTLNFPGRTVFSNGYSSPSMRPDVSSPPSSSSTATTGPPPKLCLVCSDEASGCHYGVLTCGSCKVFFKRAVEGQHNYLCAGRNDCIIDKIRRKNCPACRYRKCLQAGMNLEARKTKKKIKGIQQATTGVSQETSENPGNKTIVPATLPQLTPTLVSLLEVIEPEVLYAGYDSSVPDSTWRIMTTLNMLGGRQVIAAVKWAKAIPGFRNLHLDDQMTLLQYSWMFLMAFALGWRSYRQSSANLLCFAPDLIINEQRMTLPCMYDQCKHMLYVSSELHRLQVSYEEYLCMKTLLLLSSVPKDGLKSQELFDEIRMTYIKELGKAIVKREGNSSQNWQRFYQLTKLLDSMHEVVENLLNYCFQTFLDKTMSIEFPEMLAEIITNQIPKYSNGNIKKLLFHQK
Summary of the method: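 Agonist-mode qHTS in HeLa cells stably expressing a glucocorticoid-response-element beta-lactamase reporter. Fluorescence intensity read with FRET substrate (2 h, room temperature) after 18 h compound treatment at 37 C.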

[10] = target: Glucocorticoid receptor (Homo sapiens) (UniProt P04150); assay: qHTS assay to identify small molecule antagonists of the glucocorticoid receptor (GR) signaling pathway (AID 720692; active = well fitted inhibition curve with a large enough effect in the signal ratio in the repeat runs, not every such curve was filed as active; inconclusive = weak or mixed curves, or effect the other way; inactive = no such curve, though single readings can be large or run the other way; the % refers to the signal ratio)
Summary of the method: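 Inhibition of dexamethasone-driven (5 nM final) beta-lactamase expression was measured in GRE-reporter HeLa cells over 18 h at 37C. Fluorescence was read after 2 h with the B/G FRET substrate at room temperature.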

[11] = qHTS assay to identify small molecule antagonists of the glucocorticoid receptor (GR) signaling pathway - cell viability counter screen (AID 720693); also: nearly all actives have a fitted effect of over 55% in size
[12] = qHTS assay for identifying genotoxic compounds that show differential cytotoxicity against isogenic chicken DT40 cell lines with known DNA damage response pathways - wild type cell line (AID 743012); also: nearly all actives have a fitted effect of over 60% in size
Summary of the method: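 Viability by ATP luminescence (CellTiter-Glo, 30 min RT) after 40 h compound treatment at 37 C/5% CO2, using 300 parental DNA repair-proficient DT40 cells per well.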

[13] = qHTS assay for identifying genotoxic compounds that show differential cytotoxicity against isogenic chicken DT40 cell lines with known DNA damage response pathways - Rad54/Ku70 mutant cell line (AID 743015); also: nearly all actives have a fitted effect of over 60% in size
[14] = qHTS assay to identify small molecule antagonists of the androgen receptor (AR) signaling pathway - cell viability counter screen (AID 743033; also: nearly all actives have a fitted effect of over 45% in size)
[15] = qHTS assay to identify small molecule antagonists of the androgen receptor (AR) signaling pathway using the MDA cell line - cell viability counter screen (AID 743041; also: nearly all actives have a fitted effect of over 45% in size)
Summary of the method: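 Cytotoxicity counter screen: MDA-kb2 AR-luc cells, compound + R1881, 16 h, 37C, 0% CO2; CellTiter-Fluor added at 15.5 h, fluorescence read after 30 min.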

[16] = qHTS assay for identifying genotoxic compounds that show differential cytotoxicity against isogenic chicken DT40 cell lines with known DNA damage response pathways - Rev3 mutant cell line (AID 743014); also: nearly all actives have a fitted effect of over 55% in size; also: potency is read from the fitted curve at half-maximal effect
[17] = target: Androgen receptor (Homo sapiens) (UniProt P10275); assay: qHTS assay to identify small molecule antagonists of the androgen receptor (AR) signaling pathway (AID 743035; active = well fitted inhibition curve with a large enough effect in the signal ratio in the repeat runs, not every such curve was filed as active; inconclusive = weak or mixed curves, or effect the other way; inactive = no such curve, though single readings can be large or run the other way; the % refers to the signal ratio; also: potency is read from the fitted curve at half-maximal effect)
Chain of Androgen receptor (Homo sapiens) (P10275 whole entry, looked up): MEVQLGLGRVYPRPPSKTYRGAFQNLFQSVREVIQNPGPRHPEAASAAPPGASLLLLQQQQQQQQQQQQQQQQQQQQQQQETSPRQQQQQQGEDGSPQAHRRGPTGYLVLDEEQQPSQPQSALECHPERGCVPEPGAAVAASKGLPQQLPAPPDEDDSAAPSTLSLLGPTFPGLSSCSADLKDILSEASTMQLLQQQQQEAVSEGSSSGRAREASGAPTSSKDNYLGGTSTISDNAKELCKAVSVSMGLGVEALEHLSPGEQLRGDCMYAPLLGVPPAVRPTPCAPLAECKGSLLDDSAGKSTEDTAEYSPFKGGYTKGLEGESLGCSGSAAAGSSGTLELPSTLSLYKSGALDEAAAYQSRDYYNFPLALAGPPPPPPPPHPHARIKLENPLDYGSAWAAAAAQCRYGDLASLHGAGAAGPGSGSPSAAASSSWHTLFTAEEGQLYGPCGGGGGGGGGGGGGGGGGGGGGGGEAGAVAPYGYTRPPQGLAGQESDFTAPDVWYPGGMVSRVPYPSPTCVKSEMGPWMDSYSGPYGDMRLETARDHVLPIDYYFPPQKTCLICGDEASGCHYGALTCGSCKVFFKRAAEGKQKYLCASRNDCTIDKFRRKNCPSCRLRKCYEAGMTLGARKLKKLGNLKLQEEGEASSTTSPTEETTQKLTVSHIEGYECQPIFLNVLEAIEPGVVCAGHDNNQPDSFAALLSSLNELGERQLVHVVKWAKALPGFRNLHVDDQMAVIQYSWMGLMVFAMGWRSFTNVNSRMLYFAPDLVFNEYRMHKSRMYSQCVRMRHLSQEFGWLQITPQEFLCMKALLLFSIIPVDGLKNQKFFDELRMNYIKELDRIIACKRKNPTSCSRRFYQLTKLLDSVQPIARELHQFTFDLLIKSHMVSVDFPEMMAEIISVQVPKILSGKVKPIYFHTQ
Summary of the method: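 Antagonist mode: AR-bla HEK293 cells co-treated with test compounds and agonist R1881 for 16 h at 37C, 5% CO2. Beta-lactamase activity read as FRET fluorescence after 2 h room-temperature substrate loading.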

[18] = target: Androgen receptor (Homo sapiens) (UniProt P10275); assay: qHTS assay to identify small molecule agonists of the androgen receptor (AR) signaling pathway (AID 743036; active = well fitted activation curve with a large enough effect in the signal ratio in the repeat runs, with a control signal flat, not every such curve was filed as active; inconclusive = weak or mixed curves, or effect the other way; inactive = no such curve, though single readings can be large or run the other way; the % refers to the signal ratio)
Summary of the method: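 HEK293 cells stably carrying a UAS-driven beta-lactamase reporter (GeneBLAzer AR-UAS-bla-GripTite) were plated at 2,000 cells/well, rested 4 h at 37C, then exposed to compounds in DMSO for 16 h. LiveBLAzer B/G FRET substrate was added for 2 h at room temperature; fluorescence read.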

[19] = target: Androgen receptor (Homo sapiens) (UniProt P10275); assay: qHTS assay to identify small molecule agonists of the androgen receptor (AR) signaling pathway using the MDA cell line (AID 743040; also: nearly all actives have a fitted effect of over 20% in size; also: potency is read from the fitted curve at half-maximal effect)
Summary of the method: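 Luciferase read-out, ONE-Glo, 30 min RT. Cells: MDA-kb2 AR-luc, MMTV promoter with AR and GR response elements. Compound exposure 16 h, 37C, 0% CO2, after 5 h pre-incubation. qHTS agonist mode.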

[20] = target: Androgen receptor (Homo sapiens) (UniProt P10275); assay: qHTS assay to identify small molecule antagonists of the androgen receptor (AR) signaling pathway using the MDA cell line (AID 743042; also: nearly all actives have a fitted effect of over 55% in size)
Summary of the method: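 MDA-kb2 breast carcinoma cells carrying MMTV-luciferase (AR/GR responsive) were co-treated with compounds and the agonist R1881 for 16 h at 37C. Inhibition read as ONE-Glo luminescence; CellTiter-Fluor fluorescence measured in parallel for cytotoxicity.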
% is scaled to controls: 0 for no effect and ±100 for the full control effect.

Nc1ccncc1N
inactive: outcome [1] | outcome [2] | outcome [3] | outcome [4] | outcome [5] | outcome [6] | outcome [7] | outcome [8] | Potency [9] | Potency [10] | outcome [11] | Potency [12] | Potency [13] | outcome [14] | Potency [15]

CN1CC(=O)N/C1=N/C(=O)Nc1cccc(Cl)c1
inactive: outcome [1] | outcome [2] | outcome [3] | outcome [4] | outcome [5] | outcome [6] | outcome [7] | outcome [8] | Potency [9] | Potency [10] | outcome [11] | Potency [12] | Potency [16] | Potency [13] | outcome [14] | Potency [15]

CCOc1ccc2nc(S(N)(=O)=O)sc2c1
inactive: outcome [1] | outcome [2] | outcome [3] | outcome [4] | outcome [5] | outcome [6] | outcome [7] | outcome [8] | Potency [10] | outcome [11] | Potency [12] | Potency [13] | outcome [14] | Potency [15]

CCC(=O)OCc1ccccc1
inactive: outcome [1] | outcome [2] | outcome [3] | outcome [4] | outcome [5] | outcome [6] | outcome [7] | outcome [8] | Potency [9] | Potency [10] | Potency [16] | Potency [13] | outcome [14] | Potency [15]

C=C[Si](OC(C)=O)(OC(C)=O)OC(C)=O
inactive: outcome [1] | outcome [2] | outcome [3] | outcome [4] | outcome [5] | outcome [6] | outcome [7] | outcome [8] | Potency [9] | outcome [11] | outcome [14] | Potency [17] | outcome [18] | Potency [19] | outcome [20]

O=C(O)c1cn(C2CC2)c2cc(N3CCNCC3)c(F)cc2c1=O
inactive: fluorescence, % of fluorescein [1] -0.0935% [at 18.6 µM] | fluorescence, % of fluorescent control [2] -0.0136% [at 18.6 µM] | activity change [3] 0.0246% [at 18.6 µM] | fluorescence, % of fluorescent control [4] -0.102% [at 18.6 µM] | fluorescence, % of Rose Bengal [5] 0.543% [at 18.6 µM] | fluorescence, % of fluorescent control [6] 0.0229% [at 18.6 µM] | fluorescence, % of fluorescein control [7] 0.0355% [at 18.6 µM] | fluorescence, % of fluorescent control [8] -0.0408% [at 18.6 µM] | Potency [10] | outcome [11] | outcome [14] | Potency [15]

CCOC(=O)C1=NOC(c2ccccc2)(c2ccccc2)C1
inactive: outcome [1] | outcome [2] | outcome [3] | outcome [4] | outcome [5] | outcome [6] | outcome [7] | outcome [8] | Potency [10] | outcome [11] | outcome [14] | Potency [15]
active: Potency [16] 68600 nM

Cc1ncc([C@@H](CCCCCCc2ccc3c(n2)NCCC3)CC(=O)O)cn1
inactive: outcome [1] | outcome [2] | outcome [3] | outcome [4] | outcome [5] | outcome [6] | outcome [7] | outcome [8] | outcome [11] | Potency [12] | Potency [13]

NC(=O)N[C@@H](CCC(=O)O)C(=O)O
inactive: outcome [1] | outcome [2] | outcome [3] | outcome [4] | outcome [5] | outcome [6] | outcome [7] | outcome [8] | Potency [9] | Potency [10] | Potency [12] | Potency [16] | Potency [13]

O=[N+]([O-])c1ccc(/C=N\O)o1
inactive: outcome [1] | outcome [2] | outcome [3] | outcome [4] | outcome [5] | outcome [6] | outcome [7] | outcome [8] | Potency [10] | outcome [11] | outcome [14] | Potency [15]

CCCc1ncc(C[n+]2ccccc2C)c(N)n1
inactive: fluorescence, % of fluorescein [1] -0.083% [at 18.6 µM] | fluorescence, % of fluorescent control [2] -0.136% [at 18.6 µM] | activity change [3] -0.0094% [at 18.6 µM] | fluorescence, % of fluorescent control [4] 0.0061% [at 18.6 µM] | fluorescence, % of Rose Bengal [5] -0.0113% [at 18.6 µM] | fluorescence, % of fluorescent control [6] 0.0057% [at 18.6 µM] | fluorescence, % of fluorescein control [7] 0.0635% [at 18.6 µM] | fluorescence, % of fluorescent control [8] -0.0148% [at 18.6 µM] | Potency [9] | Potency [10] | outcome [11] | Potency [15]

CC(N)C12CC3CC(CC(C3)C1)C2 (configuration not stated)
inactive: outcome [1] | outcome [2] | outcome [3] | outcome [4] | outcome [5] | outcome [6] | outcome [7] | outcome [8] | Potency [9] | outcome [11] | Potency [12] | Potency [13] | outcome [14]

Cc1c(N)c(=O)n(-c2ccccc2)n1C
inactive: fluorescence, % of fluorescein [1] -0.0771% [at 18.6 µM] | fluorescence, % of fluorescent control [2] 0.0935% [at 18.6 µM] | activity change [3] -0.102% [at 18.6 µM] | fluorescence, % of fluorescent control [4] 0.419% [at 18.6 µM] | fluorescence, % of Rose Bengal [5] 0.0086% [at 18.6 µM] | fluorescence, % of fluorescent control [6] -0.0617% [at 18.6 µM] | fluorescence, % of fluorescein control [7] -0.0689% [at 18.6 µM] | fluorescence, % of fluorescent control [8] -0.0556% [at 18.6 µM] | Potency [10] | outcome [11] | Potency [12] | Potency [16] | Potency [13] | outcome [14]

COc1ccccc1OCC1CNC(=O)O1 (configuration not stated)
inactive: outcome [1] | outcome [2] | outcome [3] | outcome [4] | outcome [5] | outcome [6] | outcome [7] | outcome [8] | outcome [11] | Potency [12] | Potency [16] | Potency [13] | outcome [14]

C[C@@H]1C[C@H]2[C@@H]3C[C@H](F)C4=CC(=O)C(Cl)=C[C@]4(C)[C@@]3(F)[C@@H](O)C[C@]2(C)[C@@]1(O)C(=O)CO
inactive: outcome [1] | outcome [2] | outcome [3] | outcome [4] | outcome [5] | outcome [6] | outcome [7] | outcome [8] | outcome [11] | outcome [14] | outcome [20]
active: Potency [9] 15.1 nM [inconclusive] | Potency [17] 3380 nM | Potency [19] 6 nM

CCOC(=O)CCC(=O)OCC
inactive: outcome [1] | outcome [2] | outcome [3] | outcome [4] | outcome [5] | outcome [6] | outcome [7] | outcome [8] | Potency [9] | Potency [10] | outcome [11] | outcome [14] | Potency [15]

CC(C)c1ccc2ncccc2c1
inactive: outcome [1] | outcome [2] | outcome [3] | outcome [4] | outcome [5] | outcome [6] | outcome [7] | outcome [8] | outcome [11] | Potency [12] | Potency [13] | outcome [14] | Potency [15]

CC(CO)(CO)[N+](=O)[O-]
inactive: outcome [1] | outcome [2] | outcome [3] | outcome [4] | outcome [5] | outcome [6] | outcome [7] | outcome [8] | Potency [9] | outcome [11] | Potency [12] | Potency [16] | Potency [13] | outcome [14] | Potency [15]
